# Reference: PubChem BioAssay (NCATS)
# Inconclusive results are not listed. A number with no mark means an inactive call. Calls come from the whole dose curve; as a rule, active = well fitted curve in either direction with a large enough effect (not every such curve was filed as active); inconclusive = small, poorly fitted or top-dose-only effect, or another doubt; inactive = flat fitted curve, though single readings scatter.
# Assay: AP1 Signaling Pathway (AID 357);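 note: ME-180 reporter cells stimulated with EGF at its EC50 level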
# Conditions: ME-180 (cervical carcinoma) AP-1-bla reporter, EGF-induced, beta-lactamase ratio, 5 h; at 17.2 µM (top of the series)
# Summary of the method: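 In this screen, ME-180 cells in Opti-MEM with 0.5% dialyzed FBS received EC50 EGF and compound titrations for 5 h. AP-1 reporter beta-lactamase was detected via CCF4 ratio, giving AC50 for positive and negative modulators.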
# % is set by controls: 0 for no effect and ±100 for the full control effect.
row,Structure (SMILES),"activity change, negative = inhibition"
1,Oc1c(Cl)cc(Cl)cc1Sc1cc(Cl)cc(Cl)c1O,-12.3%
2,CCCCCCCCCCCCCCCC[N+](C)(C)CCN(Cc1ccc(OC)cc1)c1ncccn1,21.6%
3,C[C@]12CC[C@H]3[C@@H](CCC4=CC(=O)CC[C@@]43C)[C@@H]1CC[C@@H]2C(=O)CO,12.4%
4,CCC(NC(C)C)C(O)c1ccc(O)c(O)c1 (stereo not given),-6.11%
5,Nc1nc2ncc(CNc3ccc(C(=O)N[C@@H](CCC(=O)O)C(=O)O)cc3)nc2c(=O)[nH]1,0.033%
6,NCCCC[C@H](N[C@@H](CCc1ccccc1)C(=O)O)C(=O)N1CCC[C@H]1C(=O)O,3.25%
7,Cc1ccnc(NS(=O)(=O)c2ccc(N)cc2)n1,17.4%
8,CCOC(=O)n1ccn(C)c1=S,13.2%
9,CCOc1ccc(Cc2nccc3cc(OCC)c(OCC)cc23)cc1OCC,-1.91%
10,O=C(CCCN1CCC(O)(c2ccc(Br)cc2)CC1)c1ccc(F)cc1,13.1%
11,CCN(CC)C(=O)N1CCN(C)CC1,1.31%
12,CC(C)(C)CC(C)(C)c1ccc(OCCOCC[N+](C)(C)Cc2ccccc2)cc1,-12.6%
13,O=C1c2ccccc2C(=O)C1c1ccccc1,-0.252%
14,CC(=O)OCC(=O)[C@@]1(O)CC[C@H]2[C@@H]3CCC4=CC(=O)C=C[C@]4(C)[C@H]3[C@@H](O)C[C@@]21C,11.9%
15,C[C@H](CCC(=O)O)[C@H]1CC[C@H]2[C@@H]3C(=O)C[C@@H]4CC(=O)CC[C@]4(C)[C@H]3CC(=O)[C@]12C,8.36%
